# Rows were chosen to be rich in hits. Some 4.1% of all compounds tested hit in one or more screens of this group.
# MEKK2 WT-MEK5: raises or lowers MEK5 binding to wildtype human MEKK2 PB1 domain | Q9Y2U5 | bead flow cytometry, Alexa488-MEK5 binding to MEKK2 WT; actives lie on both sides | 290,000 tested, 1.1% active | binding response (% of control), % at 10 µM; in the data active = binding response below about 67% or above about 130%
# CHT block: human CHT choline transport inhibition. Q9GZV3. CHT-expressing cells, membrane potential dye, choline response; active compounds read low. B-score at 10 µM. 310,000 tested, 0.86% active. AID 488975;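 active = B-score over 3 SD under the library average, and starting fluorescence ratio not unusually high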;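 also: choline stimulus applied at its EC90 after an EC20 pre-addition; B-score computed on integrated fluorescence ratio after choline addition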
# Target sequence (Q9GZV3 whole entry, looked up): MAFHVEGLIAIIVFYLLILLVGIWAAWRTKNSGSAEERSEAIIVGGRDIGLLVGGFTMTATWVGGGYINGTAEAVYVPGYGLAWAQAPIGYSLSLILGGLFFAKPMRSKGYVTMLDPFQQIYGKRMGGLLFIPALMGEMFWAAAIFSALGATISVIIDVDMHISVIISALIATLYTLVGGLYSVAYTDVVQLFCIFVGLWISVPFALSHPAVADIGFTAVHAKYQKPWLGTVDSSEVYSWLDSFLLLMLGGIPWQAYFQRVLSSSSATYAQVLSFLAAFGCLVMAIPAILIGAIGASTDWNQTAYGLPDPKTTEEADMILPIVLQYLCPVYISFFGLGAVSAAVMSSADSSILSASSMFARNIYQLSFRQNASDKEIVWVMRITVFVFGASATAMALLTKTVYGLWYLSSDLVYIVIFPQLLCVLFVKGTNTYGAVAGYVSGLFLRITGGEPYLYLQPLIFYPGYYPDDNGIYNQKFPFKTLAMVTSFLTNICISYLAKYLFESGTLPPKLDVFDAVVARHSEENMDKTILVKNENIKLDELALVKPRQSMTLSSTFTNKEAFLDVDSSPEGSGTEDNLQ
# MEKK3 PB1 HTS: raises or lowers MEK5 binding to the human MEKK3 PB1 domain. 290,000 tested, 1.4% active. AID 1529. binding response (% of control), % at 10 µM. Q99759. bead-based flow cytometry, Alexa488-MEK5 binding to MEKK3; actives lie on both sides; 0 = blocked by unlabeled MEK5, 100 = vehicle;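 active = binding response more than 3 SD above or below the average of its plate-row segment, actives on both sides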;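 also: Alexa488 bead fluorescence after subtracting the streptavidin-only scavenger bead signal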
# CHT allo act: human CHT allosteric activation | Q9GZV3 | 310,000 tested, 0.49% active | B-score at 10 µM | AID 488977 | CHT-expressing cells, membrane potential dye, choline EC20; active compounds read high; LV-AA mutant CHT in HEK293 cells;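 active = initial fluorescence not abnormally high and integrated response B-score, plate-corrected, over 3 SD above library mean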
# MEKK2mut PB1 HTS: signal of MEK5 binding to mutant human MEKK2 PB1 domain; percent response, % at 10 µM; 290,000 tested, 0.35% active; bead flow cytometry, Alexa488-MEK5 binding to MEKK2 mutant; AID 1530; in the data active = percent response above about 24%, passing the limit was not always enough
# Mot1-301 SUMO: blocks SUMOylation pathway, rescuing yeast Mot1-301 growth | AID 2716 | S. cerevisiae Mot1-301 growth rescue, ATP luminescence, 38.5C; percent above DMSO median, 100 means doubled | 320,000 tested, 1% active | growth rescue, % at 18.8 µM;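 active = every valid replicate shows activation above 250% relative to neutral control wells; inactive = the rest, any valid replicate at or below 250%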;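 also: OY570 slx delta 5 strain wells were the positive control but not used for scaling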
# Mot1 SUMO dose: inhibits SUMO pathway, affecting Mot1-301 yeast growth; shares compounds with Mot1-301 SUMO; growth activity, percent, % at 42 µM; S. cerevisiae Mot1-301 galactose growth, ATP luminescence, 24 h; -100 = growth of slx-deleted rescue strain; 2,300 tested, under 10 active;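 active = Signal drops as the depositor expects, and the fitted half-maximal dose is no more than ten times the top valid tested dose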;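 also: more negative values mean stronger growth rescue toward the control strain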
# * marks the source's active call; other numbers are inactive results; i = inactive; · = no result shown; + = active, no number; [ ] = another dose, or the depositor's remark.
SMILES,MEKK2 WT-MEK5,CHT block,MEKK3 PB1 HTS,CHT allo act,MEKK2mut PB1 HTS,Mot1-301 SUMO,Mot1 SUMO dose
Clc1ccccc1C(c1ccccc1)(c1ccccc1)n1ccnc1,104,i,102,i,4,662*,-2
CCOc1ccc(CCNC(=O)COC(=O)c2cccc(S(=O)(=O)N3CCCC3)c2)cc1OCC,·,i,·,i,·,-8,·
Cc1ccc(-c2nc3c(=O)n(-c4ccccc4)c4c(c(=O)n(C)c(=O)n4C)c3o2)cc1,83,i,89,i,-24,796*,1
O=C(Nc1ccc(OC(F)(F)F)cc1)c1ccc2ccccc2n1,99,i,101,i,2,645*,-1
CC1CCCC(C)N1C(=O)CSc1nnnn1-c1cccc2c1CCCC2 (stereo not drawn),102,i,100,i,3,414*,0
COc1ccc(NC(=O)CN2CCC(NC(=O)c3ccco3)CC2)c([N+](=O)[O-])c1,102,i,101,i,1,101,·
Cc1cc(C(=O)NNC(=O)c2ccc(C)s2)c(C)o1,·,i,·,i,·,476*,0
CC(=O)c1ccc(N2CCC(c3cc(-c4ccc(Cl)cc4)n[nH]3)CC2)c([N+](=O)[O-])c1,113,i,107,i,3,2,·
CCOC(=O)c1sc(NC(=O)C(CC)OC(=O)c2ccco2)nc1C (stereo not drawn),103,i,104,i,3,889*,0
CC(SC#N)C(=O)C12CC3CC(CC(C3)C1)C2 (stereo not drawn),94,i,100,i,-4,386*,-1
S=c1[nH]ccn1-c1cccc(Cl)c1,96,i,92,i,-2,479*,-1
O=C(NC1CC1)c1ccc(CSCc2ccccc2Cl)o1,100,i,101,i,1,-10,·
Cc1nc(-c2ccccc2)cc(N2CCCC2)n1,103,i,98,i,3,-7,·
Cc1ccc(S(=O)(=O)NCc2ccc3[nH]c(C)cc3c2)cc1,101,i,78,i,0,250,·
CC1(C)Cc2nc3sc4c(OCc5ccccc5)ncnc4c3cc2CO1,100,i,98,i,1,+,1
CCOC(=O)C1(Cc2cccc(F)c2)CCN(C(=O)c2cnccn2)CC1,96,i,105,i,-5,632*,0
CC(=O)Nc1cccc(N2C(=O)CC(N3CCC(C(=O)N4CCCCC4)CC3)C2=O)c1 (stereo not drawn),97,i,99,i,3,11,·
Cc1ccc(C(=O)NCC(=O)N2CCCCCCC2)cc1,·,·,·,·,·,1,·
CC(C)(C)c1cc(C(=O)N/N=C/c2ccccc2O)n(-c2ccccc2)n1,98,i,105,i,0,3,·
Cc1ccc(C(OCC(O)CNC(CO)C(O)c2ccc([N+](=O)[O-])cc2)c2ccccc2)cc1 (stereo not drawn),113,i,103,i,12,4,·
Cc1nnc(SCC(=O)Nc2nccs2)o1,108,i,103,i,4,-10,·
COCCCn1c(=O)c2ccccc2n(Cc2ccccc2C)c1=O,104,i,106,i,0,455*,0
CC1(C)CC(=O)C=C(Nc2ccc(C(=O)O)c(O)c2)C1,103,i,103,i,5,-12,·
CC1CCCCC1NC(=O)CN1C(=O)CSc2cc(S(=O)(=O)N3CCCCCC3)ccc21 (stereo not drawn),93,i,97,i,-1,3,·
COC(=O)C1(Cc2ccc(O)cc2)OC(=O)C(O)=C1c1ccc(O)cc1 (stereo not drawn),109,i,109,i,8,381*,0
SMILES,MEKK2 WT-MEK5,CHT block,MEKK3 PB1 HTS,CHT allo act,MEKK2mut PB1 HTS,Mot1-301 SUMO,Mot1 SUMO dose
O=C(Nc1ccc(S(=O)(=O)Nc2nccs2)cc1)c1ccccc1OC(F)F,·,·,·,·,·,-2,·
O=S(=O)(Nc1ccccn1)c1cc(Cl)ccc1Cl,102,i,104,i,6,-15,·
Clc1ccc(CNCc2cccs2)cc1Cl,109,i,110,i,6,363*,1
Cc1nc2ccc(NC(=O)c3ccc(S(=O)(=O)N4CCOCC4)cc3)cc2s1,·,i,·,i,·,+,0
CC(C)N1CCc2c(sc(NC(=O)c3nc4ccccc4s3)c2C(N)=O)C1,106,i,107,i,6,-7,·
Cc1cc2c(cc1C)CSC(c1ccc3ccccc3c1O)SC2,98,i,108,i,0,-11,·
Cc1ccc2c(COC(=O)c3ccccc3F)cc(=O)oc2c1,103,i,101,i,9,-3,·
Cc1cc2ncn(/N=C/c3ccc([N+](=O)[O-])s3)c2cc1C,83,i,96,i,7,27,·
Cc1ccccc1CSc1n[nH]c(NS(=O)(=O)c2ccccc2)n1,104,i,104,i,-1,+,0[21 µM]
O=C(O)c1ccc(COc2c(F)c(F)cc(F)c2F)cc1,97,i,103,i,3,+,0
Cc1ccc(NC(=O)Cn2sc3nc(C)cc(C)c3c2=O)c(Cl)c1,101,i,102,i,1,559*,0
CNC(=O)COC(=O)c1cc(-c2ccco2)nc2ccccc12,101,i,101,i,1,+,0
COc1ccc(-c2nc(-c3ccc(NC(=O)c4ccc(Br)o4)cc3)no2)cc1OC,99,i,101,i,-2,6,·
CN(C)C(=O)c1cc(C(=O)c2ccc(C(F)(F)F)cc2F)c[nH]1,110,i,121,i,0,500*,0
Cc1nn(C(C)C(=O)NCc2ccccc2)c(C)c1[N+](=O)[O-] (stereo not drawn),105,i,104,i,3,-9,·
COc1ccc(-c2cnnc(N/N=C/c3ccc(O)c(O)c3)n2)cc1,102,i,97,i,0,111,·
CN(C)c1cccc(C(=O)Nc2cc(C(F)(F)F)ccc2-n2cnc3ccccc32)c1,114,i,102,i,10,400*,0
O=C(CNC(=O)c1cccs1)Nc1ccc2c(c1)OCCO2,·,i,·,i,·,0,·

# Bioassay records (PubChem BioAssay)
